Several values for one entry are separate records, joined by “and”; a condition that tells them apart may be missing. Equal values may be shown once. Results filed as inconclusive are left out. A call without a number means that no potency is given here. Activity calls are given as the source filed them. The call rests on the fitted dose curve; in most records, active means well fitted cell-killing curve with a large enough effect in the repeat runs; inconclusive means weak or mixed curves, or effect the other way; inactive means no such curve, though single readings can be large or run the other way.
Potency means the concentration at half of the fitted maximal effect.

The nature of the experiment: qHTS assay to identify small molecule agonists of the RXR signaling pathway - cell viability counter screen (AID 1159529). Further: nearly all actives have a fitted effect of over 50% in size. The conditions noted are these: RXR-alpha-bla HEK293T viability, CellTiter-Glo, 16 h; series mostly up to 76.8 µM. The procedure, abridged: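 Counter screen: CellTiter-Glo luminescence. Cells: RXR-alpha-UAS-bla HEK 293T. Medium: 2% charcoal-stripped FBS. Treatment: 16 h, 37 C. Reagent incubation: 30 min, RT.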
In general terms: In qHTS, concentration-response curves come from the screen itself.
Consider `C[C@@H]1CC[C@@]2(OC1)O[C@H]1[C@@H](O)[C@H]3[C@@H]4CC[C@H]5C[C@@H](O[C@@H]6O[C@H](CO)[C@H](O[C@@H]7O[C@H](CO)[C@@H](O)[C@H](O[C@@H]8OC[C@@H](O)[C@H](O)[C@H]8O)[C@H]7O[C@@H]7O[C@H](CO)[C@@H](O)[C@H](O[C@@H]8O[C@H](CO)[C@@H](O)[C@H](O)[C@H]8O)[C@H]7O)[C@H](O)[C@H]6O)[C@H](O)C[C@]5(C)[C@H]4CC[C@]3(C)[C@H]1[C@@H]2C`, for which the Potency is 4.13 µM (active).
Under `ClCc1ccccc1CCl` stands “inactive”.
For `COc1ccc(OC)c(CC(C)N)c1` (configuration not stated) the value was “inactive”; for `ClC(Cl)=C(c1ccc(Cl)cc1)c1ccc(Cl)cc1`, 56.3 µM (active) and 43.6 µM (active); for `C[C@@H](Oc1ccc(Cl)cc1Cl)C(=O)O`, “inactive”.
`O=C(NC(=O)c1c(F)cccc1F)Nc1cc(Cl)c(OC(F)(F)C(F)F)c(Cl)c1`: the Potency entry is “inactive”.
For `CCCCCCCCCCBr` the value was “inactive”.
Take `CC(C)(C)OO`: the Potency result is “inactive”.
`BrCC(Br)c1ccccc1` (configuration not stated): the Potency result is “inactive”.
Turning to `ClC1=C(Cl)[C@]2(Cl)[C@@H]3[C@@H](Cl)[C@@H](Cl)C[C@@H]3[C@@]1(Cl)C2(Cl)Cl`, the Potency entry was “inactive”.
For `OC(Cc1ccccc1Cl)(Cn1cncn1)C1(Cl)CC1` (configuration not stated) the value was “inactive”; for `COc1ccc(OC)c(C=O)c1`, “inactive”.
For `CCOC(=O)c1ccccc1S(=O)(=O)NC(=O)Nc1nc(Cl)cc(OC)n1` the value was “inactive”.
As to `CC(Cl)CN(C)C` (configuration not stated), the Potency entry was “inactive”.
With `CCCCOP(=O)(CCCC)OCCCC`, the Potency entry was “inactive”.
Under `[Cl][Sb]([Cl])[Cl]` stands “inactive”; under `c1ccc(OCC2CO2)cc1` (configuration not stated), “inactive”; under `CCOP(=S)(OCC)OC(Cl)C(Cl)(Cl)Cl` (configuration not stated), “inactive”.
Under `c1ccc2c(c1)[nH]c1cnccc12` stands “inactive”; under `N#CCc1ccc(Cl)cc1`, “inactive”.
Regarding `Oc1ccccc1Br`, the Potency result was “inactive”.
For `Clc1ccc(CCC(Cn2ccnc2)Sc2c(Cl)cccc2Cl)cc1` (configuration not stated) the value was 23.9 µM (active); for `Cc1ccc(C(=O)Cl)cc1`, “inactive”.
Under `C[As+](C)(C)CC(=O)[O-]` stands “inactive”.
As to `N#C/C=C/c1ccccc1`, the Potency entry was “inactive”.
Take `CCOP(=S)(OCC)SCS(=O)(=O)C(C)(C)C`: the Potency entry was “inactive”.
With `CC(C)(c1ccc(O)c(-c2ccccc2)c1)c1ccc(O)c(-c2ccccc2)c1`, the Potency was 24.5 µM (active).
For `CC(C)(COCC1CO1)COCC1CO1` (configuration not stated) the value was “inactive”; for `N#CSCSC#N`, 17.8 µM (active) and 17.2 µM (active); for `COP(N)(=S)OC`, “inactive”.
Under `Cc1cccc(OP(=O)(Oc2cccc(C)c2)Oc2cccc(C)c2)c1` stands “inactive”.
In the case of `C=CCOC(N)=O`, the Potency entry was “inactive”.
Under `CC(=O)/C=C/c1ccc2c(c1)OCO2` stands “inactive”; under `CCCCCCCCCC[N+](C)(C)CCCCCCCCCC`, 15.5 µM (active).
Take `COc1ccc([N+](=O)[O-])cc1O`: the Potency result was “inactive”.
Turning to `Nc1ccc([N+](=O)[O-])cc1Cl`, the Potency entry was “inactive”.
Turning to `C[C@H]1CC[C@@H]2[C@@H](C)[C@H]3[C@H](C[C@H]4[C@@H]5CC=C6CC(O[C@@H]7O[C@H](CO)[C@H](O)[C@H](O[C@@H]8O[C@H](CO)[C@@H](O)[C@H](O)[C@H]8O)[C@H]7O[C@H]7O[C@@H](C)[C@H](O)[C@@H](O)[C@H]7O)CC[C@]6(C)[C@H]5CC[C@]34C)N2C1` (some centres not stated), the Potency was 14.3 µM (active).

For the origin of these results see PubChem BioAssay (Tox21).
